Bioassay records (PubChem BioAssay)
An excerpt weighted towards active compounds, which were near 0.93% of everything screened.
CDC25B-CDK2 inh: human CDC25B-CDK2/CyclinA binding inhibition; P30305+P24941; HTRF CDC25B-CDK2/CyclinA binding, anti-His/anti-Flag; active compounds read high; z-score (test concentration not listed); 94,000 tested, 0.72% active; in the data active = z-score above about 3.2
TAR Tat displ: HIV-1 TAR-Tat binding disruption; z-score (test concentration not listed); HIV-1 TAR RNA, Tat peptide displacement FRET; active compounds read high; 100,000 tested, 0.6% active; AID 1259389; active = z-score of 3 or more in at least 2 runs
Numbers stand for hits; . = inactive; / = not tested or not shown.

SMILES	CDC25B-CDK2 inh	TAR Tat displ
CN1CCc2nc3sc(C(=O)c4ccc(Cl)cc4)c(N)c3cc2C1	19	.
CCN(CC)CCNC(=O)c1ccc2c(=O)[nH]c3c(C(=O)NC(C)C)sc(=S)n3c2c1	/	6.4
O=C(c1ccc(N2CCSc3ncccc32)s1)N1CCN(c2ccccc2)CC1	/	.
O=C(CN1C(=O)c2ccccc2C1=O)Oc1cccc(-c2cnc3ccccc3n2)c1	.	/
CCCCN(C)S(=O)(=O)c1c(C(=O)OCC)c(C)n(C)c1C	/	.
O=C(c1cc(-c2ccc(Br)cc2)n[nH]1)N1CCN(C(=O)c2ccco2)CC1	/	.
Cc1ccc(S(=O)(=O)n2ccn(C(=O)CC3CCCC3)c2=O)cc1	/	.
CC(C)Nc1cc(N2CCOCC2)c2noc3c2c1C(=O)c1ccccc1-3	.	6.2
COc1ccc(OC)c(C2/C(=C(\O)c3ccccc3)C(=O)C(=O)N2c2cccnc2)c1 (stereo not given)	.	.
Cc1nc2nc(NC(=O)CC(C)C)[nH]n2c(=O)c1C	.	.
Cc1cc(C)n2c(SCc3ccc(C(=O)c4ccccc4)cc3)nnc2n1	8.33	.
CSc1cccc(NC(=O)CSc2nc(-c3ccc4c(c3)OCO4)nc3cc(=O)[nH]n23)c1	/	22
COc1ccc(N2CSC3=C(C#N)C(c4ccc(OC)cc4OC)CC(=O)N3C2)cc1 (stereo not given)	3.39	.
Cc1cc(C(=O)C(=O)Nc2nnc(-c3ccco3)s2)c(C)n1-c1ccc(Cl)cc1	.	19
Cc1nc(N)sc1-c1csc(Nc2cccc(Cl)c2C)n1	9.37	.
CCOC(=O)C1=C(C)N=C2SC(CC)C(=O)N2C1c1ccc(OC)c(OC)c1 (stereo not given)	.	.
Cc1cc(-c2ccccc2)c2c(n1)sc1c(O)cc(=O)[nH]c12	.	.
COC(=O)c1cc2ccsc2n1Cc1ccccc1	.	.
CCN(CC)C(=O)c1cc(O)cc(O)c1	.	/
CC(C)CCNc1nccn(-c2ccc(Cl)cc2)c1=O	/	.
CCOc1ccc(-c2nc(SCC(=O)Oc3ccc(C)cc3)n3[nH]c(=O)cc3n2)cc1	/	.
CCc1cc2c(=O)c(-c3nc4ccccc4n3C)c(CCC(=O)O)oc2cc1O	.	/
Nc1ccc(-c2nc3ccc(-c4nc5ccc(N)cc5[nH]4)cc3[nH]2)cc1	.	/
CCn1cnc2cc(NCc3ccco3)ccc21	16	.
O=C(Nc1cccc([N+](=O)[O-])c1)c1ccc2c(c1)C(=O)N(c1cccc3ccccc13)C2=O	.	/
SMILES	CDC25B-CDK2 inh	TAR Tat displ
Cc1cc2oc(C(=O)Nc3sc4c(c3C(=O)NCc3ccco3)CCC4)cc(=O)c2cc1C	6.56	11.6
CCOC(=O)C1CCCN(c2cc(NCCCC(=O)O)c3c4c(onc24)-c2ccccc2C3=O)C1 (stereo not given)	11	21
COc1cccc(C(=O)NC(NC(=S)Nc2ccc(Cl)cc2Cl)C(Cl)(Cl)Cl)c1 (stereo not given)	.	/
O=C(Nc1sc2c(c1C(=O)NCc1ccco1)CCC2)c1csnn1	.	9.3
CCN(CC)CCNc1cc(N2CCOCC2)c2noc3c2c1C(=O)c1ccccc1-3	.	6.5
COc1ccc(C2CC(=O)Nc3nc(SCc4ccccc4)[nH]c(=O)c32)cc1Br (stereo not given)	.	.
CCN(CC)C(=O)c1oc2ccccc2c1NC(=O)COC	/	.
Cc1nc2ccccc2c2c1C(=O)N(CC(C)C)C2=O	.	.
Nc1nc2c(s1)c(=O)[nH]c(=O)n2-c1ccccc1	.	.
CN1C(C(=O)N2CCN(Cc3ccccc3)CC2)=CC(c2ccc3c(c2)OCO3)=NS1(=O)=O	.	.
Cc1cc2nc(NC3=NCN(CCCN4CCOCC4)CN3)nc(C)c2cc1C	.	.
Cc1ccc(CNC(=O)CC(C)CC2=NS(=O)(=O)c3ccccc3N2)o1 (stereo not given)	/	.
Cc1ccc(/C=C/c2nn3c(-c4ccco4)nnc3s2)cc1C	.	17
CCC(C(=O)N1CCN(c2ccccn2)CC1)n1c(C)c2cnn(-c3ccccc3)c(=O)c2c1C (stereo not given)	.	.
COc1cc(C(=O)NC(NC(=S)Nc2cccc3ccccc23)C(Cl)(Cl)Cl)cc(OC)c1OC (stereo not given)	5.06	/
C=CCNC(=O)c1ccc2snnc2c1	.	.
O=C(Nc1sc2c(c1C(=O)NCc1ccco1)CCCC2)c1csnn1	.	.
CCN(CC)CCNc1cc(C)nc2cc(-c3ccc(OC)c(OC)c3)nn12	.	3.95
COc1ccc(S(=O)(=O)c2c(C(=O)c3ccc(C)cc3)cnc3cc4c(cc23)OCCO4)cc1	6.7	.
CCOC(=O)N1CCN(c2cc(NCCCC(=O)O)c3c4c(onc24)-c2ccccc2C3=O)CC1	.	.
Cn1c(=O)c(=O)n(C)c2cc(S(=O)(=O)CCC(=O)N3CCc4ccccc4C3)ccc21	.	4.1
CC1(C)CC[C@]2(C(=O)O)CC[C@]3(C)C(=CC[C@@H]4[C@@]5(C)CC[C@H](O)C(C)(C)[C@@H]5CC[C@]43C)[C@@H]2C1	/	.
CC1=C(C(=O)NCCCN(C)C2CCCCC2)C2(CCCCC2)OC1=O	/	.
CC1CC(C)CN(C(=O)CCS(=O)(=O)c2ccc3c(c2)n(C)c(=O)c(=O)n3C)C1 (stereo not given)	.	.
Cc1ccc(S(=O)(=O)Nc2ccc(Cl)c3cccnc23)cc1	.	.
SMILES	CDC25B-CDK2 inh	TAR Tat displ
Clc1ccccc1/C=C/c1nn2c(-c3ccco3)nnc2s1	.	19
CCC(=O)Nc1ccc2nc3c(=O)[nH]c(=O)[nH]c3nc2c1	.	.
Cc1ccc(C(=O)Nc2ccc(S(=O)(=O)Nc3onc(C)c3C)cc2)o1	.	/
COc1cc(O)c2c(c1)C(=O)c1cc(C)cc(O)c1C2=O	/	.
O=C(O)c1cc(O)c2c(c1)C(=O)c1cc(O)cc(O)c1C2=O	/	9.5
Cc1cc(C)c(S(=O)(=O)Nc2ccc(O)cc2)c(C)c1	.	.
Cc1ccc(NC(=O)N2Cc3cccn3-c3cccnc32)c(C)c1	.	.
O=c1[nH]c(SCc2ccccc2F)nc2c1CCC2	.	.
Cc1ccc(N2CSC3=C(C#N)C(c4cccs4)CC(=O)N3C2)cc1 (stereo not given)	4.1	.
NC(=O)c1cccc2c1NC(C(=O)O)C1CC=CC21 (stereo not given)	.	27.2
Cc1cc(C)c2c(=O)n(CC(=O)N3CCN(C4CCCCC4)CC3)sc2n1	.	.
N#Cc1nc(/C=C/c2cccs2)oc1N1CCC(Cc2ccccc2)CC1	.	.
Cc1ccc(S(=O)(=O)Nc2cccc3ncccc23)cc1	.	/
O=C(O)C1Cc2c([nH]c3ccccc23)CN1 (stereo not given)	16	/
